# Bioassay records from PubChem.
# GLP1R inv ag: GLP-1 receptor (human) inverse agonism; HEK293 GLP-1R CRE-luciferase, luminescence, 24 h; GLP-1R form is constitutively active; Potency, µM (titrated, usually from 38.3 µM), hits mostly inhibitors; P43220; AID 624417; hit rate 1.6% among 410,000; note: nearly all actives have a fitted effect of over 55% in size
# Target sequence (P43220 whole entry, looked up): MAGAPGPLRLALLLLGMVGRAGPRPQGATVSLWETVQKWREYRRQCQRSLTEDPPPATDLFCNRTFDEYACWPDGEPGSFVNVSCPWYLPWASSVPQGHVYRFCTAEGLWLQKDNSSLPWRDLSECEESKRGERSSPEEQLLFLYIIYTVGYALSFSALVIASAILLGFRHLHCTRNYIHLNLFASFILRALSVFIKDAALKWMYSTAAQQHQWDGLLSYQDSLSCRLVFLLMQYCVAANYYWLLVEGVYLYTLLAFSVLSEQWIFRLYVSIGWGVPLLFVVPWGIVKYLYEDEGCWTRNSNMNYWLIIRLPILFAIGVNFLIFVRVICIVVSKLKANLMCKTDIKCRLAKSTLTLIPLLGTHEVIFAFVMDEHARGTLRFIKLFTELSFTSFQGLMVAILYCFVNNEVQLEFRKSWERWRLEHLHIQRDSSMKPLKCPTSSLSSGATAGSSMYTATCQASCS
#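 HEK293 cells stably co-expressing constitutively active GLP-1R and a cAMP-responsive luciferase reporter were seeded in DMEM with 10% Nu serum, given compounds after 12 h, and incubated 24 h at 37 deg C. Luminescence was then read.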
# ClpP mod: qHTS Assay for Activators of ClpP. ATP-dependent Clp protease proteolytic subunit (Bacillus subtilis (strain 168)), P80244. purified B. subtilis ClpP, FRET peptide cleavage, 20 min. Potency, µM (highest dose often 57.5 µM). hit rate 1.9% among 340,000; active = well fitted falling curve with a large enough effect; inconclusive = small, poorly fitted or top-dose-only effect; inactive = no such curve, though single readings can be large or run the other way; note: the source files actives as falling curves though it sought activators and does not explain the sign; nearly all actives have a fitted effect of over 65% in size
# Target sequence (P80244 whole entry, looked up): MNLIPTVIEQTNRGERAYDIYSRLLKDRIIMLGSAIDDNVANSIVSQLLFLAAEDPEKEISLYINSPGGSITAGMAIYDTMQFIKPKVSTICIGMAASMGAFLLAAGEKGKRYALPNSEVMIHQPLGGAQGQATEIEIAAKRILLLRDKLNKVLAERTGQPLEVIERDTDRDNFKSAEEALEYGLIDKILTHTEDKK
#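 FRET quenching reversal measured ClpP activation: 10 microg/mL B. subtilis ClpP at pH 8 with the FRET-FV decapeptide, read at 430 nm after 320 nm excitation. The 20-min minus 0-min signal was scaled between DMSO/no-enzyme wells and ADEP (5.8 microM final).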
# GLP-1R agonist: agonists of human GLP-1 receptor; P43220; HEK293 GLP-1R CRE-luciferase, luminescence, 4-6 h; cells express a hypersensitive GLP-1R form; Potency, µM (top dose mostly 45.6 µM), most hits filed as activators; hit rate 0.007% among 380,000; AID 624172
# DRD3 antagonist: blocks the human D3 dopamine receptor | AID 652054 | D3R cells, DiscoveRx beta-arrestin luminescence, antagonist mode; active compounds read low | hit rate 2.5% among 360,000 | max response, negative = inhibition, % | P35462; in the data active = max response below about -50%; inconclusive = no clear call, values can overlap the other calls
#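 Cells plated overnight at 1500 cells/well, then exposed to library compounds with dopamine controls for 90 minutes at 37 degrees C. DiscoveRx reagent added for 30–60 minutes at room temperature; luminescence read, quantitative HTS format.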
# HEK293 tox: cytotoxic in the GLP-1 receptor inverse agonist counter-screen; HEK293 cAMP-luciferase reporter cells, luminescence, 24 h; Potency, µM (highest dose often 38.3 µM), actives largely listed as inhibitors; hit rate 0.13% among 410,000;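 note: loss of luciferase light is scored as toxicity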
#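 Here, cytotoxicity is scored as loss of luminescence. The MLSMR collection was tested on cells seeded in medium containing 10% Nu serum, with a 24 hr compound exposure preceded by 12 hours of culture.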
# DRD3 agonist: agonists of human D3 dopamine receptor. hit rate 0.58% among 410,000. max activation, %. D3R DiscoveRx beta-arrestin cells, luminescence, 90 min. P35462; in the data active = max activation above about 30%
#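 Agonist-mode cell screen: cells plated at 1500/well and incubated overnight at 37 °C, then exposed to library compounds for 90 min at 37 °C. Detection reagent was added for 30–60 min at room temperature, and luminescence was read.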
# A number is an active result; – = inactive; ? = inconclusive; · = not tested or not shown. This is a sample that favours compounds with a hit; in the whole collection about 5.7% have one here. Unless noted, calls come from the whole dose curve; as a rule, active = well fitted curve in the direction sought with a large enough effect; inconclusive = small, poorly fitted or top-dose-only effect, or another doubt; inactive = no such curve, though single readings can be large; an effect the other way counts as inactive or inconclusive.
SMILES,GLP1R inv ag,ClpP mod,GLP-1R agonist,DRD3 antagonist,HEK293 tox,DRD3 agonist
CCOC(=O)CSc1cccc2cccnc12,?,16µM,–,?,3.5µM,–
Cc1ccc(NC(=O)C(C)Sc2nc(=O)cc(N)n2-c2cccc(C)c2)cc1 (stereo unspecified),–,–,·,·,–,–
Cc1ccc(S(=O)(=O)/N=C(/c2ccccc2)N2CCOCC2)cc1,–,·,–,–,–,35.9
COc1ccc(NC(=S)NC(NC(=O)c2ccc(Cl)cc2Cl)C(Cl)(Cl)Cl)c([N+](=O)[O-])c1 (stereo unspecified),10µM,–,–,–,?,–
Nc1nonc1-n1nnc(C(=O)N/N=C/c2ccc(Br)cc2)c1-c1ccc2c(c1)OCO2,–,25µM,–,–,–,–
CCC(C)[C@@H](NC(=O)OC(C)(C)C)c1nnc(S(=O)(=O)Cc2cccc(C)c2)o1 (stereo partly specified),?,–,–,-54.4,?,–
O=C1CC(=O)CC(c2ccccc2)C1,–,–,–,–,–,–
Cc1cccc(C)c1NC(=O)C[N+](C)(C)CC(O)COc1cccc2ccccc12 (stereo unspecified),–,–,–,-52,–,–
CCN(CC(=O)Nc1c(F)cccc1F)C(=O)c1cc(-c2cccs2)nn1-c1ccccc1,10µM,–,–,–,?,–
O=C(N/C(=C\c1ccc(Cl)cc1)C(=O)N1CCCCC1)c1ccco1,10µM,·,–,–,–,–
Cc1ccc2nc(-c3ccc(NC(=O)COC(=O)c4ccc(Br)o4)cc3)sc2c1,?,8.9µM,–,–,–,–
CCOc1ccc(CNC(=O)c2cnc3sc(N4CCOCC4)nn3c2=O)cc1,–,–,·,·,–,–
CCn1c(NCc2ccc(N(C)C)cc2)nc2ccccc21,–,–,–,–,–,–
COc1cccc(N2C(=O)C(CC(=O)Nc3cccc(F)c3)N(C(C)C)C2=O)c1 (stereo unspecified),–,–,·,·,–,–
O=C(NCc1cccs1)Nc1ccc(Cl)cc1,–,20µM,–,–,–,–
Cc1nc2c(-c3ccccc3)c(C)[nH]n2c(=O)c1Cc1ccc(C(C)C)cc1,–,?,·,·,–,–
C(=C\c1ccccc1)/CN1CCN(C(CCc2ccccc2)c2nnnn2C2CCCCC2)CC1 (stereo unspecified),?,–,–,-59,–,–
COc1ccc(NC(=O)c2sc3nc(C)c(C(=O)Nc4ccc(C)cc4C)c(-c4cccs4)c3c2N)cc1,–,–,·,·,–,–
COc1ccc(CC(=O)NC2CC(=O)N(c3ccc(C)c(C)c3)C2)cc1OC (stereo unspecified),–,–,·,·,–,–
O=C(CO)NCCCOc1cccc(CN2CCCCC2)c1,·,·,–,·,·,·
COc1ccc(C2Nc3ccccc3C(=O)N2Cc2ccco2)cc1 (stereo unspecified),·,–,·,·,·,·
COc1ccc(NC(=O)c2cccn2-c2nnc(N3CCCCC3)s2)cc1,–,–,·,·,–,–
Cc1ccc(S(=O)(=O)N2C3CCCCC3O[C@H]2CC(=O)OCc2ccccc2)cc1 (stereo partly specified),–,–,·,–,–,–
Fc1ccc(N2CCN(c3ncnc4c3nc3n4CCCC3)CC2)cc1,–,–,–,·,–,–
CC(C)=CCc1c2c(c3occ(-c4ccc(O)cc4)c(=O)c3c1O)C=CC(C)(C)O2,?,–,–,–,?,69
SMILES,GLP1R inv ag,ClpP mod,GLP-1R agonist,DRD3 antagonist,HEK293 tox,DRD3 agonist
COc1ccc(CNc2nc(-c3ccco3)nn2S(=O)(=O)c2ccc3ccccc3c2)cc1OC,–,–,·,·,–,–
O=C(Cn1c(SCc2cccc(F)c2)nc2cccnc21)Nc1ccc(F)c(Cl)c1,?,–,·,·,–,–
C=C1C(=C/C=C2\CCC[C@]3(C)[C@@H]([C@H](C)/C=C/[C@H](C)C(C)C)CC[C@@H]23)C[C@@H](O)C[C@@H]1O,·,·,·,·,·,–
CCC(=O)N/C(N)=N/c1nc(C)c2cc(OC)ccc2n1,–,3.2µM,–,–,–,–
O=C(Nc1sc2c(c1C(=O)O)CCCCC2)c1ccccc1,?,·,–,–,–,–
CCc1cccc(CC)c1-n1c(SCC(=O)N2CCCc3ccccc32)nc(O)cc1=O,10µM,–,–,–,–,–
Cc1cccc(OCCNC(=O)c2ccc(Oc3ccc(C(F)(F)F)cc3[N+](=O)[O-])cc2)c1,?,–,–,–,–,–
CCc1cccc(C)c1NC(=O)CN(C)Cc1cccc(F)c1,8.91µM,–,–,–,–,–
O=C(Nc1nc(-c2ccccn2)cs1)c1cc(S(=O)(=O)N2CCOCC2)ccc1F,–,–,–,-77,–,–
COc1cc2c(cc1NC(=O)CCC(=O)O)oc1ccccc12,–,·,–,–,–,–
CNCCOc1ccccc1C(C)(C)C,–,–,–,-54,–,–
O=C1C(Cc2ccccc2)Nc2ncnc(N3CCN(c4ccccc4)CC3)c2N1Cc1ccccc1 (stereo unspecified),?,–,–,–,–,–
COc1ccc(/C=C/c2nc(C#N)c(NC3CCCCC3)o2)cc1OC,–,–,·,·,–,–
CCNC(=S)NC1CC2CCCC(C1)N2Cc1ccc(C)cc1 (stereo unspecified),–,–,–,-117.9,–,–
CN(Cc1ccc(F)cc1)C(=O)c1cccc(S(=O)(=O)N2CCN(c3ccccc3)CC2)c1,?,–,–,–,–,–
O=C(OCn1ncc(Br)c(Br)c1=O)c1ccc(F)cc1,?,–,–,-82.9,?,–
O=C(NCc1cnc2ccccn12)C1CCC(=O)N(Cc2cccc(F)c2)C1 (stereo unspecified),–,16µM,–,–,–,–
CCCn1cc(S(=O)(=O)c2ccc(OC)cc2)c(=O)c2cc(F)c(N3CCCC(C)C3)cc21 (stereo unspecified),?,20µM,·,·,–,–
CCC(C)(C)c1ccc(OCCCC[n+]2cccc(C)c2)c(C(C)(C)CC)c1,10µM,·,–,–,–,–
CCOc1ccc(OCCC(=O)NNC(=O)c2ccncc2)cc1,–,7.9µM,–,–,–,–
N#Cc1ccccc1OCC(=O)N1N=C(c2cccs2)CC1c1ccco1 (stereo unspecified),?,–,?,–,–,–
